From PubChem BioAssay (NCATS)
Results filed as inconclusive are left out. Values without a mark were called inactive. Calls of active or inactive are those of the source. Calls come from the whole dose curve; as a rule, active = well fitted cell-killing curve with a large enough effect; inconclusive = small, poorly fitted or top-dose-only effect; inactive = no such curve, though single readings can be large or run the other way.

Test: qHTS of pediatric cancer cell lines to identify multiple opportunities for drug repurposing: Primary screen for SK-N-MC cells (AID 1347093);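 for activity change, negative = cytotoxic: plate controls were DMSO neutral control for no effect and bortezomib for full effect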
Conditions: SK-N-MC viability, CellTiter-Glo luminescence, 48 h; series mostly up to 46 µM; activity change, negative = cytotoxic: at the top concentration
How it was run: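 Metabolically active cells were quantified by ATP-dependent luminescence (CellTiter-Glo, 15 min at room temperature) following 48 h treatment. Cells had been plated at 500-1,000 per well and settled for 5 h beforehand.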
Potency is the fitted concentration of half-maximal effect.

Row | SMILES | Potency | activity change, negative = cytotoxic
1 | CCc1cc(C(C)=NOCc2ccc(C3CCCCC3)c(C(F)(F)F)c2)ccc1CN1CC(C(=O)O)C1 | 37.2 nM (active) | –
2 | CC(=O)O[C@]1(C(C)=O)CC[C@H]2[C@@H]3C=C(C)C4=CC(=O)CC[C@]4(C)[C@@H]3CC[C@@]21C | 2090 nM (active) | –
3 | C=CC[C@@H]1C=C(C)C[C@H](C)C[C@H](OC)[C@H]2O[C@@](O)(C(=O)C(=O)N3CCCC[C@H]3C(=O)O[C@H](C(C)=C[C@@H]3CC[C@H](O)[C@H](OC)C3)[C@@H](C)[C@@H](O)CC1=O)[C@@H](C)C[C@@H]2OC | 8330 nM (active) | –
4 | COc1ccc(Nc2cc(-c3cnc(N)nc3)nc(N3CCOCC3)n2)cn1 | 372 nM (active) | –
5 | C[N+]1(C)[C@@H]2C[C@@H](OC(=O)C(O)(c3cccs3)c3cccs3)C[C@H]1[C@@H]1O[C@@H]12 | – | -0.163%
6 | CC(=O)N[C@H]1[C@@H]([C@H](O)[C@H](O)CO)OC(C(=O)O)=C[C@@H]1N=C(N)N | – | -16.6%
7 | CS(=O)(=O)N1CCc2c(-c3cnc(N)nc3)nc(N3CCOCC3)nc21 | 37.2 nM (active) | –
8 | O=C(O)c1ccc(Nc2ncc3c(n2)-c2ccc(Cl)cc2C(c2c(F)cccc2F)=NC3)cc1 | 662 nM (active) | –
9 | CC(=O)N1CCN(c2ccc(OCc3nn(C)c(C)c3-c3cccc4c(CCCOc5cccc6ccccc56)c(C(=O)O)n(Cc5cccnc5)c34)cc2)CC1 | 23.5 nM (active) | –
10 | NC1=N[C@H]2[C@H](CS[C@H]2CCCCC(=O)O)N1 | – | -9.76% [at 16.1 µM]
11 | OCCN1C[C@H](O)[C@@H](O)[C@H](O)[C@@H]1CO | – | 11%
